According to PubChem BioAssay (NCI):
Compounds without any hit were thinned out: in the full panel of roughly 83,000, 20% have a hit.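 Results are percent growth after 48 hours of single-concentration exposure. 100 means growth as in untreated cells, lower positive values show inhibition; negative values down to -100 show cell death.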 Values without a mark were called inactive. Activity calls are given as the source filed them. How the source made its calls: active means growth percent below 10; inactive means the rest.

Assays:
Experiment in all cases: NCI-60 one-dose screen, 48 h (100 = growth as untreated, 0 = no growth, -100 = all killed)
Settings in all cases: 10 µM
RPMI-8226 leukemia = tested on: RPMI-8226 leukemia
OVCAR-8 ovarian = tested on: OVCAR-8 ovarian
OVCAR-5 ovarian = tested on: OVCAR-5 ovarian
OVCAR-4 ovarian = tested on: OVCAR-4 ovarian
SK-OV-3 ovarian = tested on: SK-OV-3 ovarian
IGROV1 ovarian = tested on: IGROV1 ovarian
OVCAR-3 ovarian = tested on: OVCAR-3 ovarian
HS 578T breast = tested on: HS 578T breast
NCI/ADR-RES ovarian = tested on: NCI/ADR-RES ovarian
BT-549 breast = tested on: BT-549 breast
MDA-MB-435 melanoma = tested on: MDA-MB-435 melanoma
SW-620 colon = tested on: SW-620 colon
MCF7 breast = tested on: MCF7 breast
HCT-116 colon = tested on: HCT-116 colon
HCC-2998 colon = tested on: HCC-2998 colon
KM12 colon = tested on: KM12 colon
T-47D breast = tested on: T-47D breast

Compound	growth (RPMI-8226 leukemia)	growth (OVCAR-8 ovarian)	growth (OVCAR-5 ovarian) [%]	growth (OVCAR-4 ovarian) [%]	growth (SK-OV-3 ovarian) [%]	growth (IGROV1 ovarian)	growth (OVCAR-3 ovarian)	growth (HS 578T breast) [%]	growth (NCI/ADR-RES ovarian)	growth (BT-549 breast)	growth (MDA-MB-435 melanoma)	growth (SW-620 colon)	growth (MCF7 breast)	growth (HCT-116 colon)	growth (HCC-2998 colon)	growth (KM12 colon)	growth (T-47D breast)
Cn1c(C(N)=O)cc2c1-c1nc(Nc3ccccc3)ncc1CCC2	53.2%	51%	36.4	33.1	40.2	25.5%	63.5%	17.3	66.3%	33.7%	45%	57.2%	38.7%	25.8%	73.1%	7.9% (active)	
CCN1CCN(c2nc3ccccc3c3c(=O)c4ccccc4sc23)CC1	53.8%	36.9%	68.7	55.2	59.9	36.3%	60.7%		37.8%	69%	47.9%	24%	28.3%	27.5%	57.2%	36.1%	54.5%
Nc1ccc2cc(S(=O)(=O)O)cc(O)c2c1N=Nc1ccc(F)cc1	106%	107%	99.5	137	103	120%	117%		99.3%	102%	113%	104%	111%	93.4%	102%	107%	101%
CCOCC(=O)C(C#N)c1ccc(Cl)c(Cl)c1 (configuration not stated)	88.9%	101%	96.6	91.3	100	101%	110%		115%	104%	92.8%	102%	92.2%	105%	106%	107%	124%
CN(C)CCN=c1nc2c(c(N)n1-c1ccccc1)c(=S)n(-c1ccccc1)c(=S)n2-c1ccccc1	-4.61% (active)	33.6%	63.1	41.7	76.3	36.3%	-48.7% (active)		58.7%	4.45% (active)	-64.5% (active)	-59.1% (active)	17.9%	-22.1% (active)	-39.6% (active)	0.204% (active)	-19.4% (active)
COc1cc(Cl)cc(-c2nn(-c3cccc(NC(=O)Nc4ccc(Cl)c(Cl)c4)c3)cc2-c2ccncc2)c1	-4.44% (active)	1.93% (active)	37.8	13.3	14.2	36.7%	4.12% (active)		8.59% (active)	29.4%	0.46% (active)	13.3%	4.66% (active)	9.22% (active)	26.7%	14.3%	18.6%
Clc1ccc(Nc2ccnc(NCCNc3ccnc4cc(Cl)ccc34)n2)cc1	-48.9% (active)	16.9%	61.4	24.9	60	-8.25% (active)	57.8%		44.8%	40.8%	-90% (active)	-10.5% (active)	-74.6% (active)	-71.3% (active)	-89% (active)	33.7%	-60.2% (active)
O=C(NC(Cc1ccc(O)cc1)C(=O)N=Nc1c(O)[nH]c2ccccc12)c1ccccc1 (configuration not stated)	112%	93.9%	110	95.7	103	108%	103%	101	98.7%	102%	103%	96.4%	103%	99.3%		99.2%	
CC(C)(C#N)Nc1ccccc1	105%	105%	100	99.5	106	121%	124%	105	116%	108%	96.1%	112%	93.4%		119%	115%	
